Values joined by “and” are separate entries in the source; they are usually repeats but may differ in a detail not shown here. Equal values may be shown once. Records with an inconclusive call do not appear. Active and inactive are the calls of the source. Unless noted, the call rests on the fitted dose curve; in most records, active means well fitted curve in the direction sought with a large enough effect in the repeat runs; inconclusive means weak or mixed curves; inactive means no such curve, though single readings can be large; an effect the other way counts as inactive or inconclusive.
Assays:
[1] = qHTS assay for small molecule agonists of the p53 signaling pathway (AID 651631; calls by dose curve; further: nearly all actives have a fitted effect of over 15% in size; further: potency means the concentration at half of the fitted maximal effect)
Procedure, shortened: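 Testing took place in human colorectal HCT-116 cells with stable p53RE-driven beta-lactamase. After 16 h of compound exposure at 37 °C, a FRET substrate was added and fluorescence recorded 2 h later.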

[2] = qHTS assay for small molecules that induce genotoxicity in human embryonic kidney cells expressing luciferase-tagged ATAD5 (AID 651632); further: nearly all actives have a fitted effect of over 15% in size; further: potency means the concentration at half of the fitted maximal effect
Procedure, shortened: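 Genotoxicity read-out via ATAD5-luciferase: HEK293T cells, 16 hr compound incubation at 37C, Amplite detection.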

[3] = qHTS assay for small molecule agonists of the p53 signaling pathway - cell viability (AID 651633; calls by dose curve; further: nearly all actives have a fitted effect of over 30% in size; further: potency means the concentration at half of the fitted maximal effect)
Procedure, shortened: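 p53RE-bla cells, seeded at 4,000 per well and rested 5 h at 37 C/5% CO2, received compounds in DMSO for 16 h at 37 C. CellTiter-Glo was then added, and luminescence was read after 30 min at room temperature to gauge cytotoxicity.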

[4] = qHTS assay for small molecules that induce genotoxicity in human embryonic kidney cells expressing luciferase-tagged ATAD5 - cell viability (AID 651634; calls by dose curve; further: nearly all actives have a fitted effect of over 25% in size; further: potency means the concentration at half of the fitted maximal effect)
Procedure, shortened: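 Live-cell protease activity (CellTiter-Fluor, fluorescence) indicates viability. HEK293T cells with luciferase-tagged ATAD5; 15.5 hr compound treatment at 37C.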

[5] = qHTS assay for small molecule disruptors of the mitochondrial membrane potential - cell viability (AID 720634; calls by dose curve; further: nearly all actives have a fitted effect of over 20% in size; further: potency means the concentration at half of the fitted maximal effect)
Procedure, shortened: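 Human hepatoma HepG2 cells were treated for 1 hr with test chemicals, then given m-MPI dye and CellTiter-Glo. Cell viability reflects luminescence proportional to cellular ATP.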

[6] = qHTS assay for small molecule disruptors of the mitochondrial membrane potential (AID 720635); further: potency means the concentration at half of the fitted maximal effect
Procedure, shortened: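 HepG2 cells (2,000/well) attached overnight at 37C, then took compound for 1 hr at 37C, 5% CO2. Mito-MPS dye was added for 30 min; fluorescence was read at 490/535 nm (monomers) and 540/590 nm (aggregates).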

[7] = qHTS assay to test for compound auto fluorescence at 590 nm (red) in HepG2 cells (AID 720674)
Procedure, shortened: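 Compound auto-fluorescence is scored relative to Rose Bengal sodium, measured at 540/590 nm in live HepG2 cultures after 1 hr compound contact (37 C, 5% CO2).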

[8] = qHTS assay to test for compound auto fluorescence at 460 nm (blue) in HEK293 cells (AID 720678)
Procedure, shortened: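 HEK293, 2,000 cells/well, 10% dialyzed FBS; attach 4-5 hr 37C; pin compound or DMSO; o/n 37C/5% CO2; fluorescence 405/460 nm; triamterene-equivalent units.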

[9] = qHTS assay to test for compound auto fluorescence at 590 nm (red) in HEK293 cells (AID 720679)
Procedure, shortened: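 Intensity at 540nm excitation and 590nm emission is reported as Rose Bengal sodium-equivalent autofluorescence. Measurements followed overnight exposure (37C, 5% CO2) of HEK293 cells, 2,000 per well, to 23 nL compound.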

[10] = qHTS assay to test for compound auto fluorescence at 460 nm (blue) in HEK293 cell free culture (AID 720681)
Procedure, shortened: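 Test compounds were pinned into cell-free culture medium (DMEM with 10% FBS) and fluorescence was read directly at Ex/Em 405/460 nm. Signals were expressed as fluorescence equivalents of triamterene, with DMSO vehicle as control.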

[11] = qHTS assay to test for compound auto fluorescence at 535 nm (green) in HEK293 cell free culture (AID 720682)
Procedure, shortened: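 DMEM + 10% FBS, cell-free; cpd or DMSO pinned in; Ex485/Em535 read; output as fluorescein-equivalent signal.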

[12] = qHTS assay to test for compound auto fluorescence at 590 nm (red) in HEK293 cell free culture (AID 720683)
Procedure, shortened: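 Tox21 10K library compounds were pinned into cell-free DMEM with 10% FBS and fluorescence was read at excitation 540 nm. Activity is expressed as Rose Bengal sodium equivalency.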

[13] = qHTS assay to test for compound auto fluorescence at 590 nm (red) in HepG2 cell free culture (AID 720684)
Procedure, shortened: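 Measured in medium alone (MEM containing 10% FBS) following pintool addition of compound; emission at 590 nm with 540 nm excitation, referenced to Rose Bengal sodium.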

[14] = qHTS assay to test for compound auto fluorescence at 460 nm (blue) in HepG2 cell free culture (AID 720685)
Procedure, shortened: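 Compound (23 nL) or DMSO pinned into cell-free MEM with 10% FBS; blue fluorescence read at 405/460 nm excitation/emission, expressed as auto-fluorescence equivalency to triamterene.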

[15] = qHTS assay to test for compound auto fluorescence at 535 nm (green) in HepG2 cell free culture (AID 720686)
[16] = qHTS assay to test for compound auto fluorescence at 460 nm (blue) in HepG2 cells (AID 720687)
Procedure, shortened: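 Cells (2,000/well in MEM with 10% FBS) attached overnight at 37 C, then were exposed to compound or DMSO for 1 hr at 37 C, 5% CO2. Fluorescence read at Ex/Em 405/460 nm, expressed as triamterene-equivalent signal.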

[17] = target: Glucocorticoid receptor (Homo sapiens) (UniProt P04150); experiment: qHTS assay to identify small molecule agonists of the glucocorticoid receptor (GR) signaling pathway (AID 720691; active means well fitted activation curve with a large enough effect in the signal ratio in the repeat runs, not every such curve was filed as active; the % refers to the signal ratio)
Procedure, shortened: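 Beta-lactamase reporter activity, read as fluorescence intensity, was measured in GR-bla HeLa cells exposed to compounds for 18 h at 37 C and then loaded with LiveBLAzer B/G FRET substrate for 2 h at room temperature.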

[18] = target: Glucocorticoid receptor (Homo sapiens) (UniProt P04150); experiment: qHTS assay to identify small molecule antagonists of the glucocorticoid receptor (GR) signaling pathway (AID 720692; active means well fitted inhibition curve with a large enough effect in the signal ratio in the repeat runs, not every such curve was filed as active; the % refers to the signal ratio)
Procedure, shortened: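 Fluorescence from cleaved LiveBLAzer B/G FRET substrate reports GRE-driven beta-lactamase in HeLa cells; compounds are tested against 5 nM dexamethasone (final) over 18 h at 37 C, substrate incubation 2 h at room temperature.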

[19] = qHTS assay to test for compound auto fluorescence at 535 nm (green) in HepG2 cells (AID 720675)
[20] = qHTS assay to test for compound auto fluorescence at 535 nm (green) in HEK293 cells (AID 720680)

Measured: Potency

Chain of Glucocorticoid receptor (Homo sapiens) (P04150 whole entry, looked up): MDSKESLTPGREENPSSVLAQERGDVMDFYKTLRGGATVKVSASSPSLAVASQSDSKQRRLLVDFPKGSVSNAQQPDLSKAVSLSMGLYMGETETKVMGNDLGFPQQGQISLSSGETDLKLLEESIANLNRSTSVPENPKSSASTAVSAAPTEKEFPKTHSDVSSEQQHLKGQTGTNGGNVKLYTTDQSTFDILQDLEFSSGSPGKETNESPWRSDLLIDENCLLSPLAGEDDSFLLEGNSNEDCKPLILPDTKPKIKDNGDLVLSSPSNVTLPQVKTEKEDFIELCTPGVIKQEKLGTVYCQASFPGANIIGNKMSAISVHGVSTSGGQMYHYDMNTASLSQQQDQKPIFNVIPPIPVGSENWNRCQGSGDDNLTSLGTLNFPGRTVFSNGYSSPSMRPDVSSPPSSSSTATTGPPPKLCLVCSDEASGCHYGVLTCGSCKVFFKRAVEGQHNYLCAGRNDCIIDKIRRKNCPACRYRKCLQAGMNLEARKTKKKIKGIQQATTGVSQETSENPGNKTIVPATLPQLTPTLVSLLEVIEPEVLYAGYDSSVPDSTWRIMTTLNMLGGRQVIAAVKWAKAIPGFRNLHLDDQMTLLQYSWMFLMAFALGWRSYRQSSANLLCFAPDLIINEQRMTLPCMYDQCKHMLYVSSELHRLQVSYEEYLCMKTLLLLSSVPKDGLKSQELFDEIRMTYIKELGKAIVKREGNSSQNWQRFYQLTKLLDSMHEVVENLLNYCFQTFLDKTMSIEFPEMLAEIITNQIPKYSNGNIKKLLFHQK

ClC(Cl)(Cl)Br
inactive: [1] | [2] | [3] | [4] | [5] | [6] | [7] | [8] | [9] | [10] | [11] | [12] | [13] | [14] | [15] | [16] | [17] | [18]

CCN(CC)C(=O)C(C)Oc1cccc2ccccc12 (stereo not given)
inactive: [1] | [2] | [3] | [4] | [5] | [6] | [7] | [19] | [8] | [9] | [10] | [11] | [12] | [13] | [14] | [16]

Oc1ccc(Cl)cc1Cl
inactive: [1] | [2] | [3] | [4] | [5] | [7] | [8] | [9] | [20] | [10] | [11] | [12] | [13] | [14] | [16] | [18]
active: [6] 30.4 µM and 27.3 µM

CNC(=O)Oc1cccc2c1OC(C)(C)C2
inactive: [1] | [2] | [3] | [4] | [5] | [6] | [7] | [8] | [9] | [10] | [11] | [12] | [13] | [14] | [15] | [16] | [18]

COC(=O)Nc1nc2ccccc2[nH]1
inactive: [2] | [3] | [4] | [5] | [7] | [8] | [9] | [10] | [11] | [12] | [13] | [14] | [16] | [18]
active: [1] 7.7 µM and 13.7 µM

O=P(OCCCl)(OCCCl)OCCCl
inactive: [1] | [2] | [3] | [4] | [5] | [6] | [7] | [19] | [8] | [9] | [20] | [10] | [11] | [12] | [13] | [14] | [16] | [18]

CCOP(=S)(OCC)SCSC(C)(C)C
inactive: [1] | [2] | [3] | [4] | [5] | [7] | [19] | [8] | [9] | [20] | [10] | [11] | [12] | [13] | [14] | [15] | [16]

Brc1ccc(Br)cc1
inactive: [1] | [2] | [3] | [4] | [5] | [6] | [7] | [19] | [8] | [9] | [10] | [11] | [12] | [13] | [14] | [15] | [16] | [18]

CC(C)Nc1nc(Cl)nc(NC(C)C)n1
inactive: [1] | [2] | [3] | [4] | [5] | [6] | [7] | [8] | [9] | [10] | [11] | [12] | [13] | [14] | [16]

c1ccc(C2CO2)cc1 (stereo not given)
inactive: [1] | [2] | [3] | [4] | [5] | [6] | [7] | [8] | [9] | [20] | [10] | [11] | [12] | [13] | [14] | [15] | [16] | [18]

Clc1ccc(C(Cl)(Cl)Cl)cc1
inactive: [1] | [2] | [3] | [4] | [5] | [6] | [7] | [19] | [8] | [9] | [20] | [10] | [11] | [12] | [13] | [14] | [15] | [16] | [17] | [18]

NC(=O)CN1CCCC1=O
inactive: [1] | [3] | [4] | [5] | [6] | [7] | [19] | [8] | [9] | [20] | [10] | [11] | [12] | [13] | [14] | [15] | [16] | [18]

COP(=S)(OC)Oc1ccc(S(=O)(=O)N(C)C)cc1
inactive: [1] | [2] | [3] | [4] | [5] | [7] | [19] | [8] | [9] | [10] | [11] | [12] | [13] | [14] | [15] | [16] | [17] | [18]

O=[N+]([O-])c1ccc(Cl)c([N+](=O)[O-])c1
inactive: [7] | [19] | [8] | [9] | [20] | [10] | [11] | [12] | [13] | [14] | [15] | [16]
active: [1] 55.3 µM and 12.2 µM | [2] 24.7 µM | [3] 22 µM and 54.5 µM | [4] 55.3 µM and 68.6 µM | [5] 22 µM and 21.7 µM | [6] 8.77 µM and 8.63 µM

CC(C)CON=O
inactive: [1] | [2] | [3] | [4] | [5] | [6] | [7] | [8] | [9] | [10] | [11] | [12] | [13] | [14] | [15] | [16] | [18]

Reference: PubChem BioAssay (Tox21)
